Assay outcomes: PubChem BioAssay, National Center for Advancing Translational Sciences (NCATS)
ATXN viability: reduces viability in counter-screen for ATXN expression inhibitors; S2 cells (HEK-293 line with an ATXN2-luciferase reporter) viability, CellTiter-Fluor protease fluorescence, 24 h; AID 651635; 400,000 tested, 0.49% active; Potency, µM (series often up to 56.7 µM), most hits filed as cytotoxic; also: nearly all actives have a fitted effect of over 40% in size
TGFb SMAD3 inh: blocks TGF-b signaling | HepG2 CAGA-GFP TGF-b/SMAD3 reporter, GFP fluorescence, 18 h; TGF-beta stimulated, 500 pg/mL final | 410,000 tested, 1.2% active | Potency, µM (titrated, usually from 46.1 µM), inactives show at the highest dose activity, negative = inhibition, actives largely listed as inhibitors | AID 588855; also: % is scaled to controls: 0 for no effect and ±100 for the full control effect; nearly all actives have a fitted effect of over 65% in size
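Smad-responsive CAGA-GFP expression was quantified in HEPG2 cells exposed to compounds and 500 pg/mL final TGF-beta for 18 h at 37 degrees C; unstimulated wells defined full inhibition.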
HepG2 viability: kills HepG2 cells in TGF-b inhibitor counter-screen. HepG2 CAGA-GFP viability, ATP luminescence, 18 h. Potency, µM (highest dose often 46.1 µM), for inactives: top-dose activity change, negative = cytotoxicity, hits mostly cytotoxic. 410,000 tested, 0.76% active. AID 588856
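HepG2 CAGA-GFP cells (1000/well, DMEM with 1% FBS) received compound, then TGF-beta at 500 pg/mL final, and were incubated 18 hours at 37 degrees C. Viability was read by CellTiter-Glo luminescence. Media-only wells were set as complete cell-killing and DMSO as no toxicity.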
ATXN2 expr inh: ATXN2 expression inhibition; AID 1745845; 360,000 tested, 0.72% active; HEK-293 ATXN2-luciferase reporter, luminescence, 24 h; Potency, µM (doses to about 57 µM), without a hit: at the highest dose activity change, negative = inhibition, usual class: inhibitors; also: % is scaled to controls: 0 for no effect and ±100 for the full control effect; nearly all actives have a fitted effect of over 55% in size
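qHTS (up to 57 uM final) was run with 24 h compound exposure of reporter cells at 37 °C. Each well was multiplexed: SteadyGlo luminescence measured ATXN2-luciferase expression after a fluorogenic Gly-Phe-AFC viability readout (25 uM final).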
RORg inh: inhibitors of mouse ROR gamma transcriptional activity | Drosophila S2 Gal4-RORgamma UAS-luciferase reporter, 20 h | P51450 | 310,000 tested, 5.4% active | Potency, µM (doses to about 53.6 µM), for inactives: at the highest dose activity change, negative = inhibition, actives largely listed as inhibitors | AID 2551; also: % is scaled to controls: 0 for no effect and ±100 for the full control effect; nearly all actives have a fitted effect of over 60% in size
Target sequence (P51450 whole entry, looked up, the tested form may be a part): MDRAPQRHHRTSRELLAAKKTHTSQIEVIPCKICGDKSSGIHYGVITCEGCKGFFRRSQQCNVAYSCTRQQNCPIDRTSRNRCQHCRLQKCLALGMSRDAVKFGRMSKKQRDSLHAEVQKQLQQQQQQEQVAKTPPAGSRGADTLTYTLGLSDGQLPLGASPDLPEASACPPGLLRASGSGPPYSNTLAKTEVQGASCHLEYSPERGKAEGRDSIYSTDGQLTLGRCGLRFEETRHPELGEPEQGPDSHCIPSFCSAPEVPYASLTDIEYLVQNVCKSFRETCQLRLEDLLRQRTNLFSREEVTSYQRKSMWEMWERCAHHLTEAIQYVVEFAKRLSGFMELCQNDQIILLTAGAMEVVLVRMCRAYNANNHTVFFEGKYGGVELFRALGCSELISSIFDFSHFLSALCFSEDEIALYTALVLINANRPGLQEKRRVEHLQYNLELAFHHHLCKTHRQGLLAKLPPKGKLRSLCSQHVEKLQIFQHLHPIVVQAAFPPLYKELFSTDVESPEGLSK
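Drosophila Schneider cells stably carrying a metallothionein-driven Gal4 DBD–ROR gamma fusion and a UAS-Photinus luciferase reporter were exposed to compound for 1 hr, then induced with copper sulfate (700 uM final) for 20 hr at ambient temperature before luminescence reading.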
VP16 counter: inhibits Gal4-VP16 luciferase reporter, ROR gamma counter-screen | Drosophila S2 Gal4-VP16 UAS-luciferase, luminescence, 20 h | Potency, µM (top dose mostly 53.6 µM), for inactives: at the top dose activity, negative = inhibition, usual class: inhibitors | 310,000 tested, 3.5% active | AID 2546;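 also: Gal4-VP16 expression switched on by copper sulfate through the metallothionein promoter; % is scaled to controls: 0 for no effect and ±100 for the full control effect; nearly all actives have a fitted effect of over 50% in size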
* = called active by the depositor; [ ] = another dose, or the depositor's remark. Rows were chosen to be rich in hits. Some 6.1% of all compounds tested hit in one or more screens of this group. Calls follow the shape of the dose curve; as a rule, active = well fitted curve in the direction sought with a large enough effect; inconclusive = small, poorly fitted or top-dose-only effect, or another doubt; inactive = no such curve, though single readings can be large; an effect the other way counts as inactive or inconclusive. Potency is read from the fitted curve at half-maximal effect.

How did C(=C\c1nccc2ccccc12)/c1ccc(N2CCOCC2)cc1 do in these assays?
TGFb SMAD3 inh: -14.4%; HepG2 viability: -21.1%

Results for CCOc1ccc2c(c1)nc(SCC(=O)c1cccs1)n2C ?
ATXN viability: inactive; TGFb SMAD3 inh: 2.7%; HepG2 viability: 3.4%; ATXN2 expr inh: 56.2%; RORg inh: inconclusive; VP16 counter: 4.9%

What do the screens show for `O=C(c1ccc2c(=O)n(C3CCCC3)c(=S)[nH]c2c1)N1CCc2ccccc21`?
ATXN viability: inactive; TGFb SMAD3 inh: 4.9%; HepG2 viability: 1.2%; ATXN2 expr inh: -12.8%; RORg inh: 1µM*; VP16 counter: 3.16µM*

What do the screens show for `Cc1cc(C)c(/C=N/NC(=O)c2nnn(-c3nonc3N)c2CN2CCC(C)CC2)c(C)c1`?
ATXN viability: inconclusive; TGFb SMAD3 inh: inconclusive; HepG2 viability: -126.7%; ATXN2 expr inh: -23.1%; RORg inh: inconclusive; VP16 counter: inconclusive

What do the screens show for `C[C@H](NC(=O)c1nc[nH]c1C(=O)NCC(=O)OC(C)(C)C)C(=O)OC(C)(C)C`?
ATXN viability: inconclusive; TGFb SMAD3 inh: -0.8%; HepG2 viability: 6.7%; ATXN2 expr inh: -37.7%; RORg inh: 12.6µM*; VP16 counter: inconclusive

What do the screens show for `Cc1oc(-c2ccccc2NC(=O)C2CCC2)nc1CNC(=O)c1ccc2ccccc2c1`?
ATXN viability: inactive

How did COc1ccc(NC(=O)c2nc[nH]c2C(=O)N(C)Cc2ccccc2)cc1 do in these assays?
ATXN viability: inactive; TGFb SMAD3 inh: -7.0%; HepG2 viability: -10.4%; ATXN2 expr inh: -3.1%; RORg inh: 7.08µM*; VP16 counter: inconclusive

Results for CCCCC(C)/C=C(C)/C=C(\C)C(=O)NC1=CC(O)(/C=C/C=C/C=C/C(=O)NC2=C(O)CCC2=O)C2OC2C1=O (centres undefined) ?
RORg inh: 0.562µM*; VP16 counter: 1.26µM*

What do the screens show for `COc1ccccc1C(=O)Nc1ccc(NC(=O)c2ccco2)cn1`?
ATXN viability: inactive; TGFb SMAD3 inh: -23.1%; HepG2 viability: 12.7%; ATXN2 expr inh: 16.9%; RORg inh: 26.6%; VP16 counter: -2.0%

What do the screens show for `CC(=O)OCC1OC(C#CCCc2ccccc2)C=CC1OC(C)=O` (centres undefined)?
RORg inh: 17.4%[10 µM]; VP16 counter: -1.9%[10 µM]

Results for CC1(C)Cc2c(sc3[nH]c(=S)n(Cc4ccccc4)c(=O)c23)CO1 ?
ATXN viability: inactive; TGFb SMAD3 inh: -4.7%; HepG2 viability: -35.0%; ATXN2 expr inh: inconclusive; RORg inh: 7.9%; VP16 counter: 0.891µM*

Results for c1cnc2c(-c3nccc4c3[nH]c3ccccc34)cccc2c1 ?
RORg inh: 6.7%; VP16 counter: -5.1%

What do the screens show for `Cc1cc(Cl)ccc1OCc1n[nH]c(=S)n1C1CCCCC1`?
ATXN viability: inactive; TGFb SMAD3 inh: inconclusive; HepG2 viability: -100.4%; ATXN2 expr inh: 2.1%; RORg inh: 0.794µM*; VP16 counter: 2.51µM*

What do the screens show for `CCc1nnc(NC(=O)c2cc(-c3ccccc3)nn2-c2ccccc2)s1`?
ATXN viability: inactive; TGFb SMAD3 inh: 15.4%; HepG2 viability: -15.4%; ATXN2 expr inh: -1.1%; RORg inh: 10µM*; VP16 counter: inconclusive

Results for Cc1ccc(-n2nnnc2-c2cnn(-c3ccc(F)cc3)c2C(F)(F)F)cc1 ?
ATXN viability: inconclusive; TGFb SMAD3 inh: -0.4%; HepG2 viability: -30.2%; ATXN2 expr inh: -16.4%; RORg inh: inconclusive; VP16 counter: 22.4µM*

What do the screens show for `COCc1cc(C)nc2sc3c(c12)NC(c1ccccc1C(=O)O)N(c1cccc(C(F)(F)F)c1)C3=O` (centres undefined)?
TGFb SMAD3 inh: 1.5%; HepG2 viability: -6.1%

What do the screens show for `COc1cccc(Cn2c(=O)c(C)nc3cnc(N4CCOCC4)nc32)c1`?
RORg inh: -15.5%; VP16 counter: -7.8%

What do the screens show for `NC1=NC[C@@H](CC2CCCCC2)N1CCc1cc(C(F)(F)F)cc(C(F)(F)F)c1`?
ATXN viability: 17.8µM*; TGFb SMAD3 inh: inconclusive; HepG2 viability: -93.3%; ATXN2 expr inh: 20µM*

Results for CCOC(=O)[C@@H]1[C@H]2COc3cc(OC)ccc3[C@@H]2N2C(=O)N(c3cccc(F)c3)C(=O)[C@@]12C ?
ATXN viability: inactive; TGFb SMAD3 inh: -4.3%; HepG2 viability: -4.9%; ATXN2 expr inh: -5.5%; RORg inh: 10µM*; VP16 counter: 0.3%

How did O=C1C(C2=NC(c3ccccn3)C3C(=O)N(c4ccc(OC(F)(F)F)cc4)C(=O)C23)=C(O)c2ccccc21 (centres undefined) do in these assays?
ATXN viability: inactive; TGFb SMAD3 inh: -1.9%; HepG2 viability: -5.5%; ATXN2 expr inh: inconclusive; RORg inh: 4.2%; VP16 counter: 0.1%

Results for Cc1cc(Cl)ccc1NC(=O)Cn1nnc2sc(-c3ccccc3)cc2c1=O ?
ATXN viability: inactive; TGFb SMAD3 inh: 0.5%; HepG2 viability: 2.9%; ATXN2 expr inh: 16.5%

Results for Cc1ccc2c(c1)c1c(c(=O)n(-c3ccccc3)c(=O)n1CC(=O)N1CCCC1)n2C ?
TGFb SMAD3 inh: inconclusive; HepG2 viability: -20.2%

How did CCCOc1ccc(-c2nonc2NC(=O)c2ccco2)cc1OCCC do in these assays?
ATXN viability: inactive; TGFb SMAD3 inh: 6.1%; HepG2 viability: -16.4%; ATXN2 expr inh: -14.3%

What do the screens show for `O=[N+]([O-])c1ccc(NNC(=S)Nc2ccc(F)cc2)cc1`?
ATXN viability: inconclusive; TGFb SMAD3 inh: inconclusive; HepG2 viability: -34.6%; ATXN2 expr inh: inconclusive; RORg inh: inconclusive; VP16 counter: 11.2µM*

Results for CC(=O)O[C@H]1[C@H](O)[C@H](Oc2c(O)c(C)c3c4c2[C@@H](C)CC[C@@H]4[C@@H](C)C[C@H]3C=C(C)C)O[C@@H](C)[C@H]1O ?
ATXN viability: inconclusive; TGFb SMAD3 inh: 11.2µM*; HepG2 viability: -113.6%; ATXN2 expr inh: inconclusive

What do the screens show for `COc1ccc(/C=C/C2=CC3(C)CC2(C)C(c2ccc(OC)cc2)CC3=O)cc1` (centres undefined)?
RORg inh: -1.0%[10 µM]; VP16 counter: -3.4%[10 µM]

Results for CCN1CCN(Cc2c(O)ccc3oc(C)c(C(=O)Nc4ccc(OC)c(Cl)c4)c23)CC1 ?
ATXN viability: inconclusive; TGFb SMAD3 inh: -8.7%; HepG2 viability: -35.2%; ATXN2 expr inh: -33.9%

Results for CCn1c(-c2ccccc2F)nc2cc(C(=O)NC(c3ccccn3)C(F)(F)F)cc(NC(C)=O)c21 (centres undefined) ?
ATXN viability: inactive

How did Cc1ccc(NCC(=O)N/N=C/c2ccc(-c3cccc(C(F)(F)F)c3)o2)cc1 do in these assays?
ATXN viability: inconclusive; TGFb SMAD3 inh: -12.8%; HepG2 viability: -14.8%; ATXN2 expr inh: inconclusive; RORg inh: inconclusive; VP16 counter: inconclusive

How did O=C(/C=C/c1ccco1)NC(=S)Nc1ccc(N2CCOCC2)c(Cl)c1 do in these assays?
ATXN viability: inactive; TGFb SMAD3 inh: 6.7%; HepG2 viability: -0.4%; ATXN2 expr inh: -11.8%; RORg inh: 1.78µM*; VP16 counter: -18.8%
